# RGS16-Gao: regulators of human RGS16-Galphao interaction | O15492+P09471 | bead-based flow cytometry RGS16-Galphao binding, fluorescence; actives lie on both sides | binding response (% of control), % at 10 µM | hit rate 0.38% among 220,000;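 further: Galphao activated by GDP with aluminum fluoride before binding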
# RGS8-Gao reg: regulators of human RGS8-Galphao interaction; multiplexed bead flow cytometry, RGS8-Galphao binding; actives lie on both sides; response (percent of control binding), % at 10 µM; hit rate 0.34% among 220,000; in the data active means response below about 60% or above about 140%; inactive means in between;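 further: Galphao activated as the GDP aluminium fluoride complex binding bead-coupled RGS8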
# Target sequence (P09471 whole entry, looked up): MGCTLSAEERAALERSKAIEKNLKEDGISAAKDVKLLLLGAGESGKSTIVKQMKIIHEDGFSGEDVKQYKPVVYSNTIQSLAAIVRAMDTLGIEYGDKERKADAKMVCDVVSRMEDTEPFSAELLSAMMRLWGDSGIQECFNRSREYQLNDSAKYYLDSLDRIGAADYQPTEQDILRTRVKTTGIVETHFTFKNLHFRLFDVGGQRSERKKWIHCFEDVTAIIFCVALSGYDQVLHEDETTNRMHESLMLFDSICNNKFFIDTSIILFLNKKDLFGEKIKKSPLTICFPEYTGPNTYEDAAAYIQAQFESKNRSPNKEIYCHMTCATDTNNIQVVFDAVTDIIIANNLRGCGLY
# RGS7-Gao reg: modulates binding of RGS7 to human Galphao | P09471 | Multiplexed bead flow cytometry; actives lie on both sides | binding response (% of control), % at 10 µM | hit rate 0.35% among 220,000 | AID 1439; in the data active means binding response below about 49% or above about 150%; inconclusive means no clear call, values can overlap the other calls; inactive means in between;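 further: fluorescent Galphao held in activated GDP-AlF4 state binding bead-coupled RGS7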
# RGS4-Gao reg: human RGS4-Galphao interaction regulation. P09471. Multiplexed bead flow cytometry, RGS4-Galphao binding; actives lie on both sides. binding response (% of control), % at 10 µM. hit rate 0.33% among 220,000; in the data active means binding response below about 49% or above about 150%; inactive means in between;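 further: fluorescent Galphao activated with aluminum fluoride binding bead-coupled RGS4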
# RGS4-Gao HTS: regulators of human RGS4-Galphao interaction; RGS4–Galpha-o binding response, % at 10 µM; multiplexed bead flow cytometry, RGS–Galpha-o binding; hit rate 99% among 1,600; shares compounds with RGS16-Gao;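 further: fluorescently labeled Galpha-o bound to GDP with aluminium fluoride binding biotinylated RGS beads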
# Biotin-avidin: counter-screen: compounds disrupting biotin binding to avidin beads. shares compounds with RGS16-Gao. streptavidin beads, fluorescein-biotin binding, flow cytometry. inhibition, % at 10 µM. 1,700 tested, under 10 active. AID 1783;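 active means inhibition above 50%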;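 further: median green fluorescence of gated singlet beads compared with DMSO control wells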
# RGS8-Gao single: confirmation of regulators of human RGS8-Galphao interaction. binding response (% of control), % at 10 µM. hit rate 3% among 1,700. shares compounds with RGS16-Gao. bead-based flow cytometry RGS8-Galphao binding, fluorescence; actives lie on both sides; in the data active means binding response below about 72% or above about 130%; inactive means in between;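 further: Galphao activated as GDP AlF4 complex before binding bead RGS8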
# RGS7-Gao single: confirmation of regulators of human RGS7-Galphao interaction; response (percent of control binding), % at 10 µM; hit rate 7.8% among 1,700; bead-based flow cytometry RGS7-Galphao binding; actives lie on both sides; shares compounds with RGS16-Gao; in the data active means response below about 75% or above about 130%; inactive means in between;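 further: fluorescent Galphao activated with GDP and aluminum fluoride binding bead-coupled RGS7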
# RGS16-Gao single: confirmation of regulators of human RGS16-Galphao interaction. AID 1838. hit rate 4% among 1,700. shares compounds with RGS16-Gao. response (% of control binding), % at 10 µM. bead-based flow cytometry, RGS16-Galphao binding; actives lie on both sides; in the data active means response below about 74% or above about 130%; inactive means in between;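 further: Galphao activated as the GDP aluminium fluoride complex binding bead-coupled RGS16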
# RGS4-Gao single: confirmation of regulators of human RGS4-Galphao interaction. shares compounds with RGS16-Gao. RGS4-Galphao binding, multiplexed bead flow cytometry; actives lie on both sides. hit rate 4% among 1,700. binding response (% of control), % at 10 µM; in the data active means binding response below about 74% or above about 130%; inactive means in between
# RGS19-Gao single: RGS19-Galphao interaction regulation, single point confirmation. AID 1841. bead-based flow cytometry RGS19-Galphao binding; actives lie on both sides. response (percent of control binding), % at 10 µM. hit rate 5% among 1,700. shares compounds with RGS16-Gao; in the data active means response below about 50% or above about 160%; inactive means in between
# Target sequence (P09471 whole entry, looked up): as above
# Target sequence (P49795 whole entry, looked up): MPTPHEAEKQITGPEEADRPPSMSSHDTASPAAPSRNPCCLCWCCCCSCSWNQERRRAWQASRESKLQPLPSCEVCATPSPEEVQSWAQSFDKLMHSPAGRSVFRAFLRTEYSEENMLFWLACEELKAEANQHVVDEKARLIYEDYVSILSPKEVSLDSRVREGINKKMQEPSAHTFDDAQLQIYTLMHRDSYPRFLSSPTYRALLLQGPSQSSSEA
# Numbers stand for hits; i = inactive; ? = inconclusive; nt = not tested or not shown; [ ] = another dose, or the depositor's remark. The list is not random: actives were taken first. Their share in the collection is about 0.78%. Unless noted, how the calls were made is not given here.
SMILES,RGS16-Gao,RGS8-Gao reg,RGS7-Gao reg,RGS4-Gao reg,RGS4-Gao HTS,Biotin-avidin,RGS8-Gao single,RGS7-Gao single,RGS16-Gao single,RGS4-Gao single,RGS19-Gao single
CCOc1ccccc1NC(=O)COC(=O)C1CC1,i,i,i,i,nt,nt,nt,nt,nt,nt,nt
COCC(C)NC(=O)c1cc(OC)cc(OC)c1 (stereo not drawn),i,i,?,i,nt,nt,nt,nt,nt,nt,nt
O=C(CN1CCOCC1)Nc1ccccc1-c1ccccc1,i,i,i,i,nt,nt,nt,nt,nt,nt,nt
O=c1c2ccccc2sn1-c1ccc(S(=O)(=O)N2CCCC2)cc1,-3.0,31,i,i,92,i,59,i,40,i,8.6
COc1ccc(-n2c(SCC(=O)N3CCCCC3)nc(O)cc2=O)cc1,i,i,i,i,nt,nt,nt,nt,nt,nt,nt
O=C(/C=C/c1cccc([N+](=O)[O-])c1)NC1CC2CCC1C2 (stereo not drawn),i,i,i,i,nt,nt,nt,nt,nt,nt,nt
Cn1c(=O)c2c(=O)cc(N)[nH]c2n(C)c1=O,i,i,?,i,nt,i,i,i,i,i,i
NS(=O)(=O)c1cccc(NC(=O)COC(=O)Cn2cnc3ccccc32)c1,i,i,?,i,nt,nt,nt,nt,nt,nt,nt
Cc1[nH]c2ccccc2c1/C=N/NC(=S)NCc1ccccc1,i,i,?,159[activator],nt,i,i,226[activator],146[activator],165[activator],294[activator]
COCCCNCC#CCOc1ccc(OC)cc1,i,i,?,i,nt,nt,nt,nt,nt,nt,nt
Cc1ccc(Cl)c(OC(=O)c2nn(C(C)C)c(=O)c3ccccc23)c1,248[activator],i,i,i,101,i,i,i,i,i,i
CCN(c1ccccc1)S(=O)(=O)c1cccc(C(=O)NCC(c2cccs2)N(C)C)c1 (stereo not drawn),i,i,i,i,nt,nt,nt,nt,nt,nt,nt
COc1ccc(-n2cc(CNCC3CC(=O)N(C4CC4)C3)c(-c3ccccc3Cl)n2)cc1 (stereo not drawn),i,i,i,i,nt,nt,nt,nt,nt,nt,nt
Cc1ccc(S(=O)(=O)N2CCN(C(=O)c3cccc(F)c3)CC2)cc1,i,i,264[activator],i,125,i,i,i,i,i,i
O=C(Cc1ccc(Br)cc1)N(Cc1ccccc1)c1ccccn1,i,i,151[activator],i,112,i,i,i,i,i,i
CCCN1C(=O)c2cccc3c(N4CCCCC4)ccc(c23)C1=O,18,i,i,i,92,i,i,i,i,i,i
c1cncc(-c2nc(NCC3COc4ccccc4O3)c3ccccc3n2)c1 (stereo not drawn),i,i,i,i,nt,nt,nt,nt,nt,nt,nt
O=C(NCCN=C1NS(=O)(=O)c2ccccc21)c1ccc2nccnc2c1,i,i,i,i,nt,nt,nt,nt,nt,nt,nt
CC1CC(=O)NN=C1c1ccc(N)c([N+](=O)[O-])c1 (stereo not drawn),i,i,i,i,nt,nt,nt,nt,nt,nt,nt
COC(=O)C1=C(C)NC(C)=C(C(=O)OC(C)C)C1c1cccc2nonc12 (stereo not drawn),i,i,i,i,nt,nt,nt,nt,nt,nt,nt
O=C1CC(c2ccccc2)n2nc(NC(=O)c3ccccn3)nc2N1 (stereo not drawn),i,i,i,i,nt,nt,nt,nt,nt,nt,nt
CSc1ccccc1NC(=O)C1C2CCC(C2)C1C(=O)O (stereo not drawn),21.0,39.8,33.0,24.1,nt,i,i,i,i,i,i
Cc1cc(C)c2oc(C(=O)Nc3ccc(S(=O)(=O)N4CCCC(C)C4)cc3)cc(=O)c2c1 (stereo not drawn),i,i,168[activator],152[activator],nt,i,i,i,i,i,i
O=C(Nc1ccccc1)N1CCCN(c2ccc(C(F)(F)F)cc2[N+](=O)[O-])CC1,21,41,?,23,nt,i,i,i,i,i,i
C=C(C)CNC(=S)N/N=C/c1ccco1,i,i,?,i,nt,nt,nt,nt,nt,nt,nt
SMILES,RGS16-Gao,RGS8-Gao reg,RGS7-Gao reg,RGS4-Gao reg,RGS4-Gao HTS,Biotin-avidin,RGS8-Gao single,RGS7-Gao single,RGS16-Gao single,RGS4-Gao single,RGS19-Gao single
Cc1ccc(-n2nc3c(SCCN4CCOCC4)nnc(C)c3c2C)cc1,i,i,i,i,nt,nt,nt,nt,nt,nt,nt
Cc1ccc(-n2c(N)c(C(=O)Nc3c(C)n(C)n(-c4ccccc4)c3=O)c3nc4ccccc4nc32)cc1C,i,i,i,i,nt,nt,nt,nt,nt,nt,nt
Cn1c2ccccc2c(=O)c2c(=O)n(Cc3ccco3)c(-c3ccc(Cl)cc3Cl)nc21,i,i,?,i,nt,nt,nt,nt,nt,nt,nt
CCOc1ccc(NC(=S)NC(=O)c2c(Br)cnn2C)c([N+](=O)[O-])c1,i,-1.6,-20,-40,nt,i,i,i,i,i,i
CCCN1CN(c2ccccc2)C(=S)N(c2ccccc2)C1,i,i,?,195[activator],nt,i,i,i,i,i,i
COc1ccccc1NC(=O)C1=C(C)NC(=O)NC1c1ccccc1F (stereo not drawn),i,i,i,i,nt,nt,nt,nt,nt,nt,nt
Cc1cc(NC(=O)c2ccccc2-c2ccccc2)ccc1Br,226.1[activator],i,i,i,108.0,i,i,i,i,i,i
CCN(CC)c1ccc(NC(=O)Cn2c(C(C)NC(=O)c3ccc(C)cc3)nc3ccccc32)cc1 (stereo not drawn),191.7[activator],i,152.7[activator],212.0[activator],nt,i,i,i,127.7[activator],i,259.0[activator]
CCOC(=O)N1CCC(NC(=O)c2cccnc2SC)CC1,nt,nt,nt,nt,nt,i,i,i,i,i,i
O=C(/C=C/c1ccc2c(c1)OCO2)Nc1nc2ccc(F)cc2s1,i,i,?,i,nt,nt,nt,nt,nt,nt,nt
Cc1cccc(NCc2cc(Cl)cc(Cl)c2O)n1,323[activator],i,278[activator],274[activator],nt,i,i,i,i,i,i
COc1ccc(N2CCN(c3nc4ccccc4n3CC(=O)c3ccccc3)CC2)cc1,i,i,165[activator],i,108,i,i,i,i,i,i
Cc1ccc(OCCNS(=O)(=O)c2cccs2)cc1,i,i,154.2[activator],159.2[activator],nt,i,i,i,i,i,i
CC(=O)Nc1ccc(NC(=S)Nc2ccc(F)cc2)cc1,i,i,?,i,nt,nt,nt,nt,nt,nt,nt
COc1cccc(Oc2cn[nH]c2-c2ccc(OC)cc2O)c1,i,i,281[activator],i,133,nt,nt,nt,nt,nt,nt
O=[N+]([O-])c1cccc(/C=N/n2c(COc3ccccc3)n[nH]c2=S)c1,272[activator],i,i,i,118,i,i,i,i,i,i
COc1ccccc1CNC(=O)CCSCc1cccc(Cl)c1,i,146[activator],i,i,99,i,i,i,i,i,i
CC(=O)N1CCN(C(=S)NCc2ccccc2)CC1,257[activator],i,i,i,110,i,i,i,i,i,i
CC(C)COc1ncnc2c1sc1nc3c(cc12)COC(C)(C)C3,206[activator],i,?,224[activator],nt,i,i,i,i,i,i

# Assay outcomes deposited in PubChem by NMMLSC.
